Screens as filed in PubChem.
In the library only some 1.5% were active in any assay of this set; here they are far more common.
ARNT-TACC3 inh: ARNT/TACC3 interaction disruption. AID 623870. inhibition, % at 9.99 µM. AlphaScreen His-ARNT PAS-B/GST-TACC3 binding, luminescence; TACC3 fragment carries E629A point mutation. 390,000 tested, 0.66% active. Q9Y6A5;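 active = mean inhibition of replicates at least 50% and at least half of replicates each reaching 50%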;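 note: 0% = complete ARNT plus TACC3 wells and 100% = ARNT alone without TACC3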
Rin1 Abl inh: inhibitors of human Rin1-Abl protein interaction; TR-FRET Rin1/Abl binding, biochemical; P00519+Q13671; 360,000 tested, 0.4% active; inhibition, % at 7.35 µM; in the data active = inhibition above about 5%, passing the limit was not always enough
AI-2 QS mod: Vibrio harveyi AI-2 quorum sensing modulation; activity change, % at 7.5 µM; 300,000 tested, 0.4% active; Vibrio harveyi JMH597 AI-2 luminescence/OD600 ratio, 9 h; hits give low values; strain lacks LuxN and CqsS sensors; 0 = neutral-control median; in the data active = activity change below about -75%, passing the limit was not always enough;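 note: luminescence divided by OD600 gain over 9 h not by final OD600 alone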
HGIII-sPLA2 inh: Inhibits HGIII-sPLA2 liposome hydrolysis, primary screen; QFRET BODIPY PC-A2 liposome hydrolysis, fluorescence; inhibition, % at 12.2 µM; 370,000 tested, 0.56% active;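 active = inhibition above mean plus 3 SD of compounds lying within the high and low control bounds, cut at about 19% in these data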;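 note: 0% = median of test compound wells and 100% = no enzyme DMSO wells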
Target sequence (Q9NZ20 whole entry, looked up): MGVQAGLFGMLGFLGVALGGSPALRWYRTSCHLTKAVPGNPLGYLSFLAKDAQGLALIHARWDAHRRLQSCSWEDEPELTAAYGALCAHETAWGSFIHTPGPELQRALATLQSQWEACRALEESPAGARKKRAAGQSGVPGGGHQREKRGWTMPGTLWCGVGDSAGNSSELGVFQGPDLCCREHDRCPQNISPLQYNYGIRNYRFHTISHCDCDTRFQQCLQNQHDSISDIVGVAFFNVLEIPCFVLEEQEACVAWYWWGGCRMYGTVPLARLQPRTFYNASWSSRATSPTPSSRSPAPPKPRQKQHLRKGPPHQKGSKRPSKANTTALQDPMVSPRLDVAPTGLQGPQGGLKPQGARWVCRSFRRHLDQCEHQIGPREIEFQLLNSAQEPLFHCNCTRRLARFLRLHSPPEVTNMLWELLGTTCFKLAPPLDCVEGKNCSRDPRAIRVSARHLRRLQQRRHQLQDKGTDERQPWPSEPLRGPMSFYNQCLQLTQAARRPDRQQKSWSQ
Rin1 Abl conf: confirmation of inhibitors of human Rin1-Abl interaction; shares compounds with Rin1 Abl inh; TR-FRET Rin1-Abl binding, purified proteins; inhibition, % at 7.35 µM; 1,300 tested, 49% active; AID 602124
GFP quench: GFP fluorescence interference artifact; shares compounds with Rin1 Abl inh; inhibitors/quenchers counterscreen; inhibition, % at 6.75 µM; 1,300 tested, 8.5% active;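 note: ABL1-eGFP fusion protein alone without its partner RIN1-SBP; 0% = protein with vehicle and 100% = wells lacking protein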
GFP quench DR: GFP fluorescence interference dose response; shares compounds with Rin1 Abl inh; GFP fluorescence interference/quenching counterscreen; IC50, µM; 230 tested, under 10 active; call rule not given here;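 note: ABL1-eGFP fusion protein alone without its RIN1 binding partner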
The depositor's hits bear a star; . = no result shown. Cut-off read from the data, not from the text of the source, unless noted: active = inhibition above about 6.5%; inactive = the rest.

SMILES	ARNT-TACC3 inh	Rin1 Abl inh	AI-2 QS mod	HGIII-sPLA2 inh	Rin1 Abl conf	GFP quench	others
O=C(CSc1nc2ccccc2s1)NC1CCCc2ccccc21 (stereo not drawn)	1.5	7.5*	16.2	-3.2	-0.7	1.2
CC(C)(C)c1ccc(/C=N/Nc2nncn2N)cc1	-8.4	-1.1	3.7	6.5	.	.
Cc1cc(C)cc(NC(=O)N2CCNC(=O)C2CC(=O)Nc2cc(Cl)ccc2Cl)c1 (stereo not drawn)	-3.0	10.2*	-2.5	-12.1	8.0*	1.1
CC(=O)Nc1ccc(NC2=C(Cl)C(=O)c3ccccc3C2=O)cc1	.	.	20.5	4.6	.	.
COc1ccc(S(=O)(=O)N(C)C[C@H]2Oc3ccc(NC(=O)C4CC4)cc3C(=O)N([C@H](C)CO)C[C@@H]2C)cc1	-7.1	18.8*	.	1.2	25.8*	-0.9
Cc1ccc(S(=O)(=O)Nc2ccc3c(c2)C(=O)N(C)[C@@H]2CC[C@@H](CC(=O)O)O[C@@H]2CO3)cc1	-7.5	.	.	.	.	.
CCOc1ccc(CCNC(=O)CN2C(=O)CCSc3ccccc32)cc1	-12.5	10.6*	2.1	-1.0	1.4	0.4
C[C@H](CO)N1C[C@H](C)[C@@H](CN(C)S(=O)(=O)c2ccc(Cl)cc2)OCCCC[C@H](C)Oc2ccc(NC(=O)C3CCCCC3)cc2C1=O	-6.8	.	.	.	.	.
COc1cc(C#N)ccc1OCC(=O)NCc1cccs1	-5.9	0.8	21.4	0.7	.	.
CCOC(=O)CCCCCC(=O)Nc1ccc2c(c1)C(=O)N([C@H](C)CO)C[C@H](C)[C@@H](CN(C)S(C)(=O)=O)OCCCC[C@@H](C)O2	.	10.3*	.	-0.8	14.5*	-0.8
COc1ccc(CN(C)C[C@H]2OCCCC[C@H](C)Oc3ccc(NC(=O)c4ccncc4)cc3C(=O)N([C@@H](C)CO)C[C@@H]2C)cc1	1.5	.	.	.	.	.
COc1ccc([C@H]2/C=C\CN(C(=O)c3ccccc3)[C@@H](C)C(=O)N2Cc2ccc(F)cc2)cc1	2.6	1.4	25.9	-6.7	.	.
COc1ccc(S(=O)(=O)N[C@H]2CC[C@H](CC(=O)N3CCC(Cc4ccccc4)CC3)O[C@@H]2CO)cc1	2.4	.	.	.	.	.
CCCCC(=O)C1CCN(Cc2ccccc2)CC1	-0.5	11.0*	10.3	-4.8	17.4*	-0.3	GFP quench DR=>67.5
C[C@@H]1CN([C@H](C)CO)C(=O)c2cc(C#C[C@@H](C)O)cnc2O[C@H]1CN(C)Cc1cccc(C(=O)O)c1	-12.9	.	.	.	.	.
CC(=O)NCC1(c2ccccc2)CCN(CCCC(=O)c2ccc(F)cc2)CC1	.	14.3*	.	-7.2	14.8*	-1.1
Cc1noc(C)c1NC(=O)N(C)C[C@@H]1OCCCC[C@@H](C)Oc2ccc(NC(=O)CCC(F)(F)F)cc2C(=O)N([C@H](C)CO)C[C@H]1C	-18.5	.	.	.	.	.
C[C@@H]1CN([C@@H](C)CO)S(=O)(=O)c2ccc(C#Cc3ccccc3F)cc2O[C@@H]1CN(C)CC1CCOCC1	1.5	.	.	.	.	.
CCSc1nnc(NC(=O)CSc2nc3c(c(=O)n2C)SC(C)C3)s1 (stereo not drawn)	-67.1	9.5*	8.8	-1.6	-2.5	1.5
CCn1c(C)nc2cc(C(=O)N/N=C/c3ccc(O)c(O)c3O)ccc21	.	45.2*	40.1	-5.0	53.0*	23.1*
CC(C(=O)O)N1C(=O)/C(=C/C=C/c2ccco2)SC1=S (stereo not drawn)	6.9	13.5*	-7.1	-15.3	9.7*	20.1*
O=C(NCc1ccccc1)c1ccc(Cl)c(S(=O)(=O)N2CCCC2)c1	-1.5	2.8	.	-5.0	.	.
CCCCSc1cc(=O)[nH]c(N)n1	.	28.7*	20.9	-0.5	21.4*	-1.7	GFP quench DR=>67.7
CCC(C)(C)n1nnnc1C(c1cccnc1)N1CCCc2ccccc21 (stereo not drawn)	5.0	43.0*	45.7	-5.2	47.6*	-0.6	GFP quench DR=>67.5
COc1cccc(Cn2nnc(C(=O)NCc3ccc4c(c3)OCO4)c2N)c1	-1.5	9.1*	9.6	-9.3	7.3*	-1.2
SMILES	ARNT-TACC3 inh	Rin1 Abl inh	AI-2 QS mod	HGIII-sPLA2 inh	Rin1 Abl conf	GFP quench	others
CCCCn1c(NS(=O)(=O)c2ccc(C)cc2)c(S(=O)(=O)c2ccccc2)c2nc3ccccc3nc21	19.8	9.6*	-21.0	1.6	-3.2	-1.2
COc1cccc(N(CC(=O)NCC2CCCO2)C(=O)CNS(=O)(=O)c2ccccc2)c1 (stereo not drawn)	-11.9	9.8*	11.7	-2.3	-1.1	-0.7
O=C(CCn1c(=O)oc2ccccc21)NC1=NCCS1	-1.8	10.0*	7.6	-2.2	-2.1	-0.5
CN(C)C(CNC(=O)c1ccc(NC(=O)CC#N)cc1)c1ccccc1 (stereo not drawn)	-0.8	10.1*	25.2	-28.6	6.7*	-0.2
CN(C)c1ccc2c(c1)[C@H]1C[C@H](CC(=O)O)O[C@@H](CO)[C@H]1O2	1.1	.	.	.	.	.
CN(C)S(=O)(=O)c1ccc(C(=O)OC2CCOC2=O)cc1 (stereo not drawn)	-6.2	6.9*	3.3	0.5	0.6	-2.3
Cc1ccc(C2/C(=C(\O)c3ccc4c(c3)OCCO4)C(=O)C(=O)N2CC2CCCO2)cc1 (stereo not drawn)	4.3	8.5*	36.9	3.4	-5.5	0.0
CCCc1cc(N2CCN(c3ccccn3)CC2)n2nc(C)c(-c3ccccc3)c2n1	-8.5	8.1*	0.8	9.0	0.5	-0.5
C[C@@H]1CN([C@@H](C)CO)C(=O)c2cccc(NC(=O)Nc3ccc(F)cc3)c2O[C@@H]1CN(C)CC1CC1	19.8	.	.	.	.	.
O=c1c(O)c(-c2ccc(O)c(O)c2)oc2cc(O)cc(O)c12	7.9	23.9*	113.7	0.8	15.9*	3.8
COc1ccc(NC(=O)Nc2ccc3c(c2)C(=O)N([C@@H](C)CO)C[C@H](C)[C@H](CN(C)CC2CCCCC2)OCCCC[C@H](C)O3)cc1	13.3	.	.	.	.	.
CCCNC(=O)N1C[C@@H](O)COC[C@H]2O[C@H](CC(=O)N3CCOCC3)CC[C@@H]21	-35.3	.	.	.	.	.
Cc1ccc(S(=O)(=O)N2CC[C@@H]3[C@@H](CO)Nc4ccc(-c5ccc(C#N)cc5)cc4[C@@H]32)cc1	15.2	.	.	.	.	.
CCOc1ccccc1N(C(=O)c1snc(C(N)=O)c1N)C(C(=O)NCc1ccccc1)c1ccc(O)cc1 (stereo not drawn)	-2.3	14.6*	16.4	-28.9	26.5*	1.2	GFP quench DR=>67.5
COC(=O)c1c(C)nc(C)c2c(=O)oc3ccccc3c12	-1.4	15.0*	29.7	3.5	37.9*	-0.7	GFP quench DR=>67.5
COc1cccc2c3cccc(OC)c3c3[nH]cnc3c12	0.5	33.2*	.	-27.9	28.5*	0.5	GFP quench DR=>67.6
CCOC(=O)N1CCN(CCC(=O)Nc2ccc(Br)c(C)c2)CC1	0.6	8.9*	14.4	-3.8	10.6*	1.8
C[C@@H]1CN([C@@H](C)CO)C(=O)c2cc(NS(C)(=O)=O)ccc2O[C@H]1CN(C)C(=O)NC1CCCCC1	-1.4	.	.	.	.	.
Cc1ccc(-c2nn3c(-c4ccco4)nnc3c3ccccc23)cc1S(=O)(=O)NCC1CCCO1 (stereo not drawn)	-1.8	10.5*	24.0	-1.9	26.9*	1.5	GFP quench DR=>67.5
COc1ccccc1Nc1nc(N)nc(CN2CCN(Cc3ccccc3)CC2)n1	19.1	1.6	18.3	3.6	.	.
